# PubChem BioAssay AID504444 (National Center for Advancing Translational Sciences (NCATS), 2011)
# Out of some 360,000 compounds screened, about 7,500 (2.1%) were called active. A call without a number means that no potency is given here. Another 20% or so got no clear call; they are omitted. The sample as a whole holds a higher share of actives than the screen did. Values without a mark were called inactive. Calls follow the shape of the dose curve; as a rule, active = well fitted inhibition curve with a large enough effect; inconclusive = small, poorly fitted or top-dose-only effect, or effect the other way; inactive = flat fitted curve, though single readings scatter.
# Test: Nrf2 qHTS screen for inhibitors; also: nearly all actives have a fitted effect of over 60% in size
# Conditions: A549 ARE-Fluc reporter, luciferase luminescence, 18-24 h; series mostly up to 46 µM
# Summary of the method: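 Concentration-response testing used A549 ARE_Fluc cells at 5000 cells/well. Following an 18-24 h compound incubation, viability was read by fluorescence (Ex 405/Em 525) and luciferase output by luminescence.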
# Potency is read from the fitted curve at half-maximal effect.
SMILES,Potency,"activity change, negative = inhibition"
CC(C)(C)c1ccc(S(=O)(=O)Nc2ccc(O)c(Sc3nc4ccccc4s3)c2)cc1,inactive,–
COc1ccc(NC(=O)c2cnc(NS(=O)(=O)c3ccccc3)nc2)cc1,inactive,–
CCn1c2ccccc2c2nnc(SCC(=O)O)nc21,inactive,–
CN(Cc1ccccc1)C(=O)c1ccc(COc2ccccc2)cc1,inactive,–
C[C@H](CO)N1C[C@H](C)[C@@H](CN(C)Cc2ccc(-c3ccccc3)cc2)Oc2ccc(NC(=O)Cn3cnnn3)cc2C1=O,inactive,–
O=c1[nH]c(=O)c2nc3ccccc3nc2[nH]1,inactive,–
O=C1Nc2ccc(Br)cc2/C1=N/N=C/C1=C(N2CCOCC2)C(=C\c2ccccc2)/CC1,20.6 µM (active),–
NC(=O)C1(Nc2ccc([N+](=O)[O-])cc2)CCCC1,inactive,–
CCOC(=O)c1cnc(-n2nc(C)cc2C)nc1Nc1cccc(C(C)=O)c1,inactive,–
COc1ccc(N(C)S(=O)(=O)c2ccc3c(c2)CC(C)N3C(=O)C2CC2)c(OC)c1 (stereo not drawn),inactive,–
CCOC(=O)C1=C(CN2CCc3ccccc32)NC(=O)NC1c1ccc(Cl)cc1 (stereo not drawn),16.4 µM (active),–
CC(=O)O[C@]1(C(C)=O)CC[C@H]2[C@@H]3C=C(C)C4=CC(=O)CC[C@]4(C)[C@H]3CC[C@@]21C,0.731 µM (active),–
Cc1cc(C(=O)Nc2c(C)nn(Cc3ccccc3)c2C)on1,inactive,–
CCOc1ccc(CNC(=O)C2CCN(c3nnc(-n4cccc4CNc4ccc(C)cc4)s3)CC2)cc1OC,inactive,–
Cc1cccc(C(=O)N2c3nc(-c4ccco4)nn3C3(CCCCC3)[C@@H]3CCCC[C@@H]32)c1,inactive,–
CCOC(=O)c1c(C)oc2nc(C)nc(N(CC(C)C)CC(C)C)c12,inactive,–
CC(=O)Nc1cccc(-c2nc3ccccc3s2)c1C,7.31 µM (active),–
CCCc1nc2c(c(=O)c3ccccc3n2C)c(=O)n1-c1cc(C)cc(C)c1,inactive,–
COc1ccc(OC)c(/C=C/C(=O)c2ccc3c(c2)OCO3)c1,inactive,–
Cc1ccc(-c2nc3ccccn3c2Nc2c(C)cccc2C)o1,–,3.18% [at 9.27 µM]
COc1ccccc1-c1cc(C(F)(F)F)nc(S(=O)(=O)CCCC(=O)Nc2ccc(F)cc2F)n1,–,10.4% [at 9.27 µM]

SMILES,Potency,"activity change, negative = inhibition"
COc1ccc(-n2nnnc2SCC(=O)NCc2cccs2)cc1,inactive,–
Cc1ccc(-n2c(=O)c3cccnc3n2CC(=O)NCc2ccc(F)cc2)cc1C,inactive,–
COc1ccc(C(=O)NC(=S)NNC(=O)c2c(-c3ccccc3)noc2C)cc1,23.1 µM (active),–
Cc1cc(C)c(SCCc2ccncc2)c(C)c1,16.4 µM (active),–
Cc1nn(-c2nc(-c3ccccc3)cc(C(F)(F)F)n2)c(C)c1Cl,inactive,–
COc1ccc(N(C)C(=O)C2CCN(S(=O)(=O)c3cccc4nsnc34)CC2)cc1,8.2 µM (active),–
CNC(=O)c1ccsc1NC(=O)c1ccc(S(=O)(=O)N2CCOCC2)cc1,inactive,–
O=C(CN1C(=O)COc2ccc(S(=O)(=O)N3CCCCCC3)cc21)N1CCN(c2cccc(C(F)(F)F)c2)CC1,inactive,–
CC(C)=C1SC(N2CCN(c3cccc(C)c3)CC2)=NC1=O,23.1 µM (active),–
N#CCSc1nc2c(c(=O)n1Cc1ccccc1)C1(CCCC1)Cc1ccccc1-2,inactive,–
COc1ccc(/C=N/NS(=O)(=O)c2ccc(NC(C)=O)cc2)cc1,inactive,–
CC1(C)C(=O)CCC2(C)C1=CCC1C2C(=O)CC2(C)C1CCC2(O)C(=O)CO (stereo not drawn),inactive,–
CC[n+]1cc(C)ccc1/C=C/c1ccc(N(C)C)cc1,4.11 µM (active),–
Cc1ccccc1NC(=O)c1cc(S(=O)(=O)Nc2cccc(C(=O)O)c2)ccc1Cl,inactive,–
CN(C)S(=O)(=O)c1ccc(NC(=O)N2CCOCC2)cc1,inactive,–
Cc1cc(NC(=O)COC(=O)COc2ccc(Cl)cc2C)c([N+](=O)[O-])cc1C,inactive,–
CC1=NN(c2ccccc2)C(=O)C1C(=O)c1ccc([N+](=O)[O-])cc1 (stereo not drawn),25.9 µM (active),–
CC(=O)Nc1ccc(S(=O)(=O)NCCC(=O)N2CCN(c3ccccc3Cl)CC2)cc1,inactive,–
CC(=O)c1ccc(NC(=O)c2nc3nc(C)cc(C(F)F)n3n2)cc1,inactive,–
COc1ccc2sc(-c3ccc(N(C)C)cc3)c(-c3ccc4cc[nH]c4c3)c2c1,inactive,–
Cc1ccc(S(=O)(=O)N2CCN(C(=O)Cn3c(=O)cnc4ccccc43)CC2)c(C)c1,inactive,–

SMILES,Potency,"activity change, negative = inhibition"
CC(=O)Nc1ccc(S(=O)(=O)Nc2nc(-c3ccc(C(C)(C)C)cc3)cs2)cc1,inactive,–
C#CCOCCOCCOCCNc1nc(N2CCN(C(=O)[C@H](CO)n3cc([C@@H](N)C(C)C)nn3)CC2)nc(N2CCN(C(=O)[C@H](CCC(=O)O)n3cc([C@@H](N)[C@H](C)CC)nn3)CC2)n1,inactive,–
Clc1ccc2c(c1)C1=C(C(c3ccncc3)O2)C(c2ccc(Br)cc2)n2ncnc2N1 (stereo not drawn),13 µM (active),–
CCOC(=O)c1c(-c2ccccc2)oc2cc(Br)c(O)c(C=O)c12,20.6 µM (active),–
O=C(Nc1c(C(=O)N2CCN(c3ccc(F)cc3)CC2)oc2ccccc12)c1ccco1,inactive,–
O=C(NCCCN1CCOCC1)c1ccc(N2CCCC2)c([N+](=O)[O-])c1,inactive,–
CCOC(=O)N1CCc2c(sc3c2c(=O)n(-c2ccc(CC)cc2)c(=O)n3C)C1,inactive,–
CC(C)(C)OC(=O)C[C@@H]1C/C=C\C[C@@H](CC(=O)N[C@H](CO)Cc2ccccc2)C(=O)NC[C@@H](c2ccccc2)OC1=O,inactive,–
CCCCOc1ccc(CN2C(=O)C(=O)c3cc(Br)cc(C)c32)cc1OC,inactive,–
NS(=O)(=O)c1ccc(CCNC(=O)Nc2ccc(Cl)cc2)cc1,inactive,–
Cc1nn(CC(=O)O)c(=O)c2cc3cc(F)ccc3n12,inactive,–
CC1=CC(C)(C)N(C(=O)CSc2nnc(-c3ccccc3)o2)c2ccc(C)cc21,25.9 µM (active),–
Cc1ccc(-n2cnc3ncnc(-c4ccccc4)c32)cc1,inactive,–
Cc1cc(OCC(=O)Nc2ncn[nH]2)c(C)c(C)c1Br,inactive,–
CCN(CC)S(=O)(=O)c1ccc(N(C)CCc2ccc(OC)c(OC)c2)nc1,inactive,–
CCOC(=O)c1ccccc1NC(=O)CSc1nc2c(sc(=S)n2CC)c(=O)[nH]1,inactive,–
Cc1c(Cl)cccc1NC(=O)Cn1cc(C(=O)c2cccs2)c2ccccc21,6.51 µM (active),–
CN1CCC(N(C)C(=O)c2ccc(Cl)c(S(=O)(=O)Nc3ccc(Cl)cc3)c2)CC1,inactive,–
Cc1ccc(N=C2NC(=O)/C(=C/C=C/c3ccco3)S2)cc1C,inactive,–
O=C(Nc1nnc(S(=O)(=O)N2CCCc3ccccc32)s1)c1cccc(F)c1,inactive,–
Cc1nn(-c2ccc(F)cc2)c(Cl)c1/C=C(/CCC(=O)O)c1nc2ccccc2s1,inactive,–
